PubChem BioAssay AID488890 (Southern Research Specialized Biocontainment Screening …, 2010)
The whole screen tested about 320,000 compounds, of which about 1,300 (0.41%) were called active. Roughly 3% stayed inconclusive and do not appear here. How the calls were made is not given here. A selection follows. Results with a measured potency or affinity are listed apart.

assay: growth inhibition of non-replicating M. tuberculosis (AID 488890); details: Mycobacterium tuberculosis non-replicating, at 25 µM, stronger effect = higher value;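 further: plate controls were DMSO cells for no effect and high antibiotic wells for full effect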

Row | Structure (SMILES) | inhibition [%]
1 | C#CCSc1n[nH]c(=O)n1-c1cccc(C(F)(F)F)c1 | 3.27
2 | O=C(N/N=C/c1c(O)n(-c2ccc(Cl)cn2)c(=O)c2ccccc12)C1CC1 | 6.8
3 | O=C(CCNc1n[nH]c(=O)[nH]c1=O)N/N=C\c1cccc(OCc2ccccc2)c1 | 10.7
4 | COc1ccc(NC(=O)c2ccc(C(=O)c3ccccc3)o2)cc1 | -11.3
5 | COc1cccc(NC(=O)CNC(=O)c2ccc([N+](=O)[O-])cc2)c1 | 12.4
6 | COc1cccc(NC(=O)c2ccccc2)c1 | 4.57
7 | Cc1cc(NC(=O)c2ccc(Cn3cc([N+](=O)[O-])cn3)o2)no1 | 14.1
8 | COc1ccc(CCNC(=O)c2ccc(-c3ccc([N+](=O)[O-])cc3)o2)cc1OC | 60.1
9 | COc1cccc(NC(=O)CC(=O)c2ccc([N+](=O)[O-])cc2)c1 | 47
10 | CC(=O)Nc1ccc(NC(=O)c2ccc(-c3ccc([N+](=O)[O-])cc3)o2)cc1 | 28.3
11 | Cc1ccccc1NC(=O)c1ccc(Cn2cc([N+](=O)[O-])cn2)o1 | 46.5
12 | CSc1nc2n(n1)C(C)C1=C(CCCC1=O)N2 (stereo unspecified) | -15.3
13 | CC(=O)Nc1ccc(NC(=O)c2ccc(S(=O)(=O)N(C)c3ccccc3)cc2)cc1 | -4.01
14 | COc1ccc(C(=O)OCc2c(-c3ccccc3)ncc3ccccc23)cc1 | 14.9
15 | Cc1cccc(C(=O)NCCC(=O)Nc2ccc(C#N)cc2)c1 | -25.3
16 | Cc1cccc2nc(CSc3ccccc3C(=O)O)cn12 | 24.4

Row | Structure (SMILES) | inhibition [%]
17 | Cc1cc(C)cc(NC(=O)C2CCCN(c3ncccn3)C2)c1 (stereo unspecified) | 0.57
18 | c1cc(-c2cc3cc4c(cc3cn2)OCO4)cs1 | 53.8
19 | O=S(=O)(CCN1CCN(c2ccccn2)CC1)c1ccc(F)cc1 | 3.07
20 | O=S(=O)(c1cc(Cl)ccc1Cl)N1CCN(c2ccccn2)CC1 | 6.68
21 | CC(=O)Cn1c2ccccc2n2nc(CCC(=O)O)c(=O)nc12 | -25.9
22 | O=C(OCC(=O)N1CCCC1)c1ccccc1O | 71.7
23 | O=C(c1cc2ccccc2cc1O)N1CCCC1 | 5.6
24 | O=C(OCC(=O)N1CCN(C(=O)COC(=O)c2ccc(O)cc2O)CC1)c1ccc(O)cc1O | -2.13
25 | Cc1cccc(C(=O)OCC(=O)N2CCCCCC2)c1 | 12
26 | CC1CCN(C(=O)COC(=O)c2cc3ccccc3oc2=O)CC1 | 11.8
27 | CC1CCN(C(=O)c2cc3ccccc3cc2O)CC1 | 62
28 | O=C(COc1ccc(Cl)cc1)OCC(=O)N1CCCCCC1 | 70.8
29 | NC(=O)C1CCN(C(=O)COc2ccc(Nc3ccccc3)cc2)CC1 | 24.7
30 | O=[N+]([O-])c1cccc(-c2csc(N/N=C/c3cccc(O)c3)n2)c1 | 4.67
31 | COc1ccc(C(OC(=O)c2ccco2)C(=O)NC2CCCC2)cc1 (stereo unspecified) | -11.4
